# BAZ2B inh: inhibitors of human BAZ2B bromodomain; AlphaScreen BAZ2B-H3K14Ac peptide displacement; 360,000 compounds, 4.4% hits; Potency, µM (series often up to 114 µM), for inactives: top-dose activity change, negative = inhibition, most hits filed as inhibitors; note: % is set by controls: 0 for no effect and ±100 for the full control effect; nearly all actives have a fitted effect of over 60% in size
#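 BAZ2B 50 nM plus b-H3(5-23)K14Ac 50 nM, PBS pH 7.4/0.01% Tween-20, 30 min RT; compound added (max 110 uM), 30 min RT; streptavidin donor/Ni-chelate acceptor beads 10 ug/mL final, 20 min dark; AlphaScreen read.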
# PLK1 PBD block: blocks phosphopeptide binding to human PLK1 polo-box domain. 360,000 compounds, 2.8% hits. P53350. Potency, µM, for inactives: max response, negative = inhibition, hits mostly inhibitors. Plk1 PBD binding of FITC phosphopeptide, fluorescence polarization; note: series mostly up to about 57 µM; % is set by controls: 0 for no effect and ±100 for the full control effect; nearly all actives have a fitted effect of over 65% in size
# G9a inh: G9a (human) methyltransferase inhibition | Q96KQ7 | G9a H3K9 monomethylation, AlphaScreen, 2 h | Potency, µM (series often up to 102 µM), for inactives: at the highest dose activity, negative = inhibition, actives largely listed as inhibitors | 350,000 compounds, 8.8% hits | AID 504332; note: % is set by controls: 0 for no effect and ±100 for the full control effect; nearly all actives have a fitted effect of over 75% in size
#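 Step 1: enzyme (final 20 nM) with compound, 15 min RT. Step 2: substrate peptide 500 nM and SAM 20 uM, 2 h RT. Step 3: anti-H3K9me1 antibody and AlphaScreen beads, 10 min, then plate read.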
# JMJD2A Tudor: inhibitors of human JMJD2A Tudor domain | O75164 | Potency, µM (highest dose often 114 µM), inactives show at the highest dose activity change, negative = inhibition, most hits filed as inhibitors | AID 504339 | 390,000 compounds, 4.4% hits | AlphaScreen JMJD2A-Tudor / H3K4me3 peptide binding; note: % is set by controls: 0 for no effect and ±100 for the full control effect; nearly all actives have a fitted effect of over 50% in size
# Sfp inh: Sfp phosphopantetheinyl transferase inhibition. Biochemical Sfp PPTase activity, qHTS. Q9F4F7. AID 1490. 310,000 compounds, 3.5% hits. Potency, µM, for the others: largest response in the series, negative = inhibition, usual class: inhibitors;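 note: the enzyme is Sfp with the accession as filed and its product quenches rhodamine fluorescence; 0% = enzyme reaction without inhibitor and -100% = no enzyme wells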
#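 Compounds were incubated with enzyme (final 15 nM) for 15 min at room temperature before substrate addition started the reaction. Fluorescence at 525 nm excitation, 598 nm emission was recorded immediately and after 30 minutes.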
# HP1b binding inh: HP1-beta chromodomain-methylated histone interaction inhibition. AlphaScreen HP1-beta / biotin-H3K9me3 peptide binding. 390,000 compounds, 0.56% hits. Potency, µM (series often up to 114 µM), inactives show at the highest dose activity change, negative = inhibition, usual class: inhibitors. AID 540317. P83916; note: nearly all actives have a fitted effect of over 70% in size
#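 Compound inhibition of the preformed complex between 50 nM HP1-beta and 50 nM biotinylated H3K9me3 peptide was read by AlphaScreen. Buffer was PBS pH 7.4 with 0.01% Tween-20. Incubations ran 30 min at room temperature, with 10 ug/mL donor/acceptor beads.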
# * hit, by the source's call; ? = inconclusive; / = no result shown; ! = repeats disagree; [ ] = remark or other dose. This is a sample that favours compounds with a hit; in the whole collection about 12% have one here. Calls come from the whole dose curve; as a rule, active = well fitted curve in the direction sought with a large enough effect; inconclusive = small, poorly fitted or top-dose-only effect, or another doubt; inactive = no such curve, though single readings can be large; an effect the other way counts as inactive or inconclusive. Potency is the fitted concentration of half-maximal effect.
SMILES,BAZ2B inh,PLK1 PBD block,G9a inh,JMJD2A Tudor,Sfp inh,HP1b binding inh
CC(NC(=O)CCNC(=O)c1ccccc1Cl)c1ccc(-n2ccnc2)cc1 (stereo not given),-18%,3%,-41%,6%,13%,37%
Nc1nc2nc(-c3cccs3)cc(C(F)(F)F)n2n1,3%,14%,0%,12%,5%,48%
CCCCN(C)CCCNC(=O)c1ccc(N2CCCC2=O)cc1,-2%,-1%,31%[0.501 µM],15%,23%,30%
Nc1[nH]c2cc([N+](=O)[O-])ccc2c1-c1ccccn1,28µM*,13%,45µM*,?,6%,?
COc1cc(N/N=C/c2ccccc2O)ncn1,28µM*,-14%,22%,45µM*,2%,9%
N#Cc1ccccc1OCC(O)CNCCNC(=O)Nc1ccccc1 (stereo not given),/,/,37%[59 µM],/,4%,/
OC(CNCCc1ccc(C(F)(F)F)cc1)COc1cccc2ccccc12 (stereo not given),-5%,-10%,-16%[59 µM],-24%,25µM*,19%
COc1cc(OC)cc(C(=O)Nc2nnc(-c3cccnc3)o2)c1,56µM*,-4%,7%,6%,29%,45%
Cc1nc2c(c(SCC(=O)Nc3ccccc3C(F)(F)F)n1)CCC2,-3%,/,7%[59 µM],6%,/,41%
CC(=O)/C(=N\Nc1ccccc1Cl)Sc1nnc(-c2ccccc2)n1-c1ccccc1,-33%,-1%,8.9µM*,-29%,-21%,51%
Cc1ccc(C2=NN=C(NC(=O)CSc3nnc4c5ccccc5n(C)c4n3)SC2)cc1,-10%,-26%,45µM*,?,3%,15%
O=C(COc1ccccc1F)Nc1cc(S(=O)(=O)Nc2cccc(Cl)c2)ccc1O,10%,24µM*,?,-22%,/,-13%
O=C(OCC#CCSc1nnc(-c2cccc3ccccc23)o1)c1ccc(Cl)c(C(F)(F)F)c1,/,/,/,22%,/,/
Cc1ccc(NC(=O)CCCc2ccccc2)nc1,-18%,-20%,-5%,-12%,6%,26%
Cc1ccc(NC(=S)N(Cc2ccc(Br)cc2)Cc2ccc(C(=O)O)cc2)cc1C,-28%,?,45µM*,-27%,17%,-19%
C/C(=N\O)c1cc(Cl)ccc1O,-3%,-2%,8%,-16%,15%,30%
CC1=NN(C(N)=S)C(=O)C1N=Nc1ccccc1Cl (stereo not given),-27%,-30%,-9%[0.501 µM],-13%,-5%,27%
COc1ccc(C#Cc2ccc3c(=O)c4ccccc4n(C)c3c2)cc1,47%[57.1 µM],-9%,?,19%,1%,94%
CC1CC(C)(C)NC(=S)N1CCC(=O)NCc1ccc(F)cc1 (stereo not given),-3%,1%,40µM*,-7%,10%,20%
COc1ccc(C/C(C)=N/NC(=S)Nc2ccccc2)cc1,-10%,?,?,-34%,?,27%
COc1cc(/C=N/n2cnn(Cc3ccccc3Cl)c2=S)cc(OC)c1OC,-24%,?,32µM*,-29%,?,-19%
Cc1ccc2nsnc2c1S(=O)(=O)N1CCOCC1,0%,-6%,-8%[59 µM],-13%,-1%,18%
C=CCn1c(-c2cc(-c3ccccc3)sc2N)n[nH]c1=S,-13%,-6%,/,-28%,79µM*,26%
Nc1nc(N2CCN(C(=O)c3ccco3)CC2)nc2ccc(Br)cc12,-36%,?,50µM*,-15%,?,49%
CCNC(=S)Nc1ccc2cn[nH]c2c1,2%,24µM*,15%[59 µM],-15%,9%,40%
COCCN(CCOC)Cc1c(O)ccc2c1O/C(=C\c1ccc(C)o1)C2=O,?,7%,1µM*,-25%,2.8µM*,-31%
COc1ccc(NC(=O)CSC2=Nc3ccccc3C3=NC(CC(=O)NCCc4ccccc4)C(=O)N23)cc1 (stereo not given),-17%,/,9%[59 µM],?,/,15%
O=C(Nc1ccc(Br)cc1)C(c1ccccc1)c1ccccc1,0%,1%,5%,-3%,10%,31%

# From PubChem BioAssay
